This excerpt belongs to a sample that is enriched for hits.
IDE exosite FP – exo-site inhibitors of human IDE, primary screen, biochemical, fluorescence anisotropy, probe displacement; Insulin-degrading enzyme (Homo sapiens), P14735; purified IDE, FL-6b probe fluorescence polarization; active compounds read low; z-score at 20 µM; hit rate 6.3% among 17,000; AID 1259349, 2017;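 active means z-score of -3 or lower, meaning strong loss of probe binding signal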;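 further: His-tagged human IDE residues 42-1019 made in E. coli with 30 nM FL-6b probe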
Target sequence (P14735 42-1019 limits assumed): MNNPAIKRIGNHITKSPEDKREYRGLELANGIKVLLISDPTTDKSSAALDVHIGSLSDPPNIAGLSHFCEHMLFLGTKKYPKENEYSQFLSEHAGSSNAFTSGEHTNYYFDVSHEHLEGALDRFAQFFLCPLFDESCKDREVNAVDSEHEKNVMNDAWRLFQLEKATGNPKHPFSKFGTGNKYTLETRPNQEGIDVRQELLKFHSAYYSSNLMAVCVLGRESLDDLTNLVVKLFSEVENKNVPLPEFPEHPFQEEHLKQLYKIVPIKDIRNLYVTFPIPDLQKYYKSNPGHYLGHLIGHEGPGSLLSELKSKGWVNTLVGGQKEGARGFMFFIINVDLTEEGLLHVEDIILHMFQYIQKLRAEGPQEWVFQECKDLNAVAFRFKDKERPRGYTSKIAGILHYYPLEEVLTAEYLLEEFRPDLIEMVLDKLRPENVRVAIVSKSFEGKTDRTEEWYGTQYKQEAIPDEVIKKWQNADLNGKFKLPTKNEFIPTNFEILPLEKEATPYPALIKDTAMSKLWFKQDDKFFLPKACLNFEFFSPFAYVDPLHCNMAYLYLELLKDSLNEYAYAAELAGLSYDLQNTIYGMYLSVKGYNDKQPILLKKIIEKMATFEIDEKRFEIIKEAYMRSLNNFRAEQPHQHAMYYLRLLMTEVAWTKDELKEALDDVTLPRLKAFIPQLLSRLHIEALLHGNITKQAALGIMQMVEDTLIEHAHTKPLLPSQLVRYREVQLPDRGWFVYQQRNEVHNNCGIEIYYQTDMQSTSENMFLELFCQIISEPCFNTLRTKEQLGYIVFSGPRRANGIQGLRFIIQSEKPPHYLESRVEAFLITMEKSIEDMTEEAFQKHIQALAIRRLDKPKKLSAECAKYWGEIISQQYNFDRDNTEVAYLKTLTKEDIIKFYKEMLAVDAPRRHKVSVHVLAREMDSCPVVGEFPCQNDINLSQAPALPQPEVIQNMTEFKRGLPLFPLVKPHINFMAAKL
Active calls of the source: *.

SMILES	IDE exosite FP
O=C(c1ccccn1)N1CC(=O)N2[C@H](C1)[C@H](c1ccc(C#CCc3ccccc3)cc1)[C@@H]2CO	0.0494
O=S(=O)(Cc1ccccc1)N1CCCCN2[C@H](CO)[C@H](c3ccc(-c4cccnc4)cc3)[C@H]2C1	2.55
Cn1cnc(S(=O)(=O)N2CCCCN3[C@H](CO)[C@H](c4ccc(C#CC5CCCC5)cc4)[C@H]3C2)c1	1.95
COCC(=O)N1CCCCN2[C@H](CO)[C@@H](c3ccc(-c4ccccc4)cc3)[C@@H]2C1	-0.528
O=C(Cc1ccccn1)N1CC(=O)N2[C@H](C1)[C@H](c1ccc(C#CC3CC3)cc1)[C@@H]2CO	0.55
COc1cccc(C#Cc2ccc([C@H]3[C@@H](CO)N4C(=O)CN(S(=O)(=O)c5ccccc5C)C[C@@H]34)cc2)c1	4.6
N#C[C@H]1[C@@H](c2ccc(C#CC3CC3)cc2)[C@@H](CO)N1C(=O)Cc1ccccn1	3.9
O=C(c1cccnc1)N1CCCCN2[C@H](CO)[C@@H](c3ccc(C#Cc4cccnc4)cc3)[C@@H]2C1	-0.297
CC(C)C#Cc1ccc([C@@H]2[C@@H](CO)N3CCCCN(C(=O)c4ccc(F)cc4)C[C@@H]23)cc1	1.03
CCCC#Cc1ccc([C@@H]2[C@H]3CN(S(C)(=O)=O)CCCCN3[C@H]2CO)cc1	0.534
Cc1cccc(-c2ccc([C@H]3[C@@H](CO)N4CCCCN(C(=O)c5ccncc5)C[C@H]34)cc2)c1	-18.3*
COc1ccc2c3c([nH]c2c1)[C@H](CO)N(Cc1ccncc1)CC31CN(C(=O)CN(C)C)C1	-0.942
O=C(C1CC1)N1CC(=O)N2[C@H](C1)[C@@H](c1ccc(C#Cc3cccc(F)c3)cc1)[C@@H]2CO	-2.86
CS(=O)(=O)N1CC(=O)N2[C@H](C1)[C@@H](c1ccc(C#Cc3ccc(F)cc3)cc1)[C@@H]2CO	-0.0162
O=C1CN(S(=O)(=O)c2ccccc2)C[C@@H]2[C@H](c3ccc(C4=CCCC4)cc3)[C@@H](CO)N12	5.34
CC(=O)N1CC(=O)N2[C@H](CO)[C@@H](c3ccc(-c4ccc(C#N)cc4)cc3)[C@@H]2C1	1.76
O=C(C1CCC1)N1CC(=O)N2[C@H](CO)[C@H](c3ccc(-c4ccccc4F)cc3)[C@H]2C1	-10.5*
CC[C@@H]1C/C=C\CCNC(=O)C[C@H](c2ccccc2)C(=O)N1	-0.107
COc1cccc(C#Cc2ccc([C@H]3[C@H](CO)N4C(=O)CN(C(=O)c5ccccc5)C[C@@H]34)cc2)c1	-2.2
N#C[C@H]1[C@H](c2ccc(-c3cncnc3)cc2)[C@@H](CO)N1C(=O)C1CCOCC1	0.76
CO[C@H](CN(C)CC1CCOCC1)[C@@H](C)CN(C(=O)Nc1ccc(F)cc1)[C@@H](C)CO	1.52
COc1ccc(-c2ccc([C@@H]3[C@H]4CN(C(=O)NC(C)C)CCCCN4[C@H]3CO)cc2)cc1	-6.56*
N#C[C@@H]1[C@@H](c2ccc(C#CC3(O)CCCC3)cc2)[C@@H](CO)N1C(=O)C1CCC1	0.563
CNC[C@@H]1OCCCC[C@H](C)Oc2ccc(NC(=O)Nc3ccc(OC)cc3)cc2C(=O)N([C@H](C)CO)C[C@H]1C	0.954
O=C(c1cccnc1)N1CC(=O)N2[C@@H](CO)[C@H](c3ccc(-c4ccc(F)cc4)cc3)[C@@H]2C1	2.73
SMILES	IDE exosite FP
CS(=O)(=O)N1CC(=O)N2[C@H](CO)[C@@H](c3ccc(C#CCc4ccccc4)cc3)[C@H]2C1	0.432
COc1ccc(-c2ccc([C@H]3[C@@H](CO)N4C(=O)CN(C(=O)Cc5ccccn5)C[C@@H]34)cc2)cc1	0.654
CC(C)NC(=O)N1CCCCN2[C@@H](CO)[C@H](c3ccc(C#Cc4ccccc4F)cc3)[C@@H]2C1	-12.7*
C/C=C/c1ccc(C2[C@H]3CNC[C@@H]2N3S(=O)(=O)c2c(C)noc2C)cc1 (stereo not given in full)	1.2
CN1C(=O)c2cc(NC(=O)c3ccc(C#N)cc3)ccc2OC[C@H]2O[C@@H](CC(=O)NC3Cc4ccccc4C3)CC[C@@H]21	0.209
O=C(c1ccccn1)N1CC(=O)N2[C@H](CO)[C@@H](c3ccc(C#Cc4ccccc4)cc3)[C@@H]2C1	-7.27*
CN1C(=O)c2cc(NS(C)(=O)=O)ccc2OC[C@@H]2O[C@H](CC(=O)N3CCOCC3)CC[C@@H]21	-1.54
CC(=O)N(C)C[C@H]1[C@H](c2ccc(-c3ccccc3F)cc2)[C@@H](CO)N1C(C)=O	2.38
CO[C@@H](C(=O)N(C)C[C@@H]1OCc2ccccc2-c2ccccc2C(=O)N([C@@H](C)CO)C[C@H]1C)c1ccccc1	-0.361
CCC(=O)N1CC(=O)N2[C@H](C1)[C@H](c1ccc(C#Cc3cccnc3)cc1)[C@@H]2CO	-3.03*
O=C(Cc1cccnc1)N1CC(=O)N2[C@H](CO)[C@H](c3ccc(C#CC4CC4)cc3)[C@@H]2C1	1.21
c1ccc(CN2[C@@H]3CNC[C@H]2C3c2ccc(-c3cccnc3)cc2)nc1 (stereo not given in full)	1.71
N#C[C@H]1[C@@H](c2ccccc2)[C@H](CO)N1C(=O)c1cccnc1	3.62
COc1cc(CN2[C@@H]3CNC[C@H]2C3c2ccc(-c3ccccc3)cc2)cc(OC)c1 (stereo not given in full)	-2.36
CC(=O)NC[C@@H]1[C@@H](c2ccccc2)[C@@H](CO)N1C(=O)Cc1ccncc1	0.189
Cc1ccccc1-c1ccc([C@H]2[C@H]3CN(C(=O)Nc4ccc(F)cc4)CC(=O)N3[C@H]2CO)cc1	-6.97*
CO[C@@H]1CN(C)C(=O)c2cc(NC(=O)c3ccc(Oc4ccccc4)cc3)ccc2OC[C@@H](C)NC[C@H]1C	-13.5*
C[C@H]1CN([C@@H](C)CO)C(=O)c2cc(-c3ccc(C#N)cc3)cnc2O[C@@H]1CN(C)Cc1cccnc1	0.336
COc1ccccc1-c1ccc([C@H]2[C@H](C#N)N(C(=O)C3CCC3)[C@H]2CO)cc1	-8.1*
CCC(=O)N1C[C@@H](C)[C@@H](OC)CN(C)C(=O)c2cc(NC(=O)Nc3ccc(Cl)cc3)ccc2OC[C@H]1C	0.774
COc1ccc(-c2ccc(C3[C@H]4CNC[C@@H]3N4CC3CCOCC3)cc2)cc1 (stereo not given in full)	2.13
CCCC#Cc1ccc([C@@H]2[C@@H](CO)N3CCCCN(Cc4ccncc4)C[C@H]23)cc1	3.3
COCC#Cc1ccc([C@H]2[C@@H](CO)N3C(=O)CN(C(=O)Nc4ccc(F)cc4)C[C@H]23)cc1	2.58
O=C(c1cccnc1)N1CC(=O)N2[C@H](CO)[C@@H](c3ccc(/C=C/c4ccccc4)cc3)[C@H]2C1	-5.41*
O=C(C[C@@H]1CC[C@H]2[C@@H](COC[C@H](O)CN2S(=O)(=O)c2cccc(F)c2)O1)NCc1ccncn1	-0.57
CC(C)CC#Cc1ccc([C@@H]2[C@@H](CO)N3C(=O)CN(S(=O)(=O)c4cccc(F)c4)C[C@H]23)cc1	-1.97
CCS(=O)(=O)N1CCCCN2[C@H](CO)[C@H](c3ccc(-c4ccccc4)cc3)[C@H]2C1	0.627
COc1cccc(C#Cc2ccc([C@H]3[C@@H](CO)N4C(=O)CN(C(=O)Cc5ccccc5)C[C@@H]34)cc2)c1	1.41
O=C(CN1CCOCC1)N1CCCCN2[C@H](CO)[C@H](c3ccc(C#Cc4ccccc4F)cc3)[C@@H]2C1	-5.02*

Compound activity (PubChem BioAssay)
